# Test results as given in the supplement of paper PMC8728848.
# Many of the other results were omitted from the sample, so the strongest signals are more common in it than they were.
# Tests used:
# Experiment in all cases: glycan array binding signal (z-score within array); higher = stronger binding
# Settings in all cases: glycan notation: IUPAC condensed, linker removed
# [1] = target: GlcNAc(b1-3)Gal(b1-4)GlcNAc
# Method in brief: (§1)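 From the Consortium for Functional Glycomics database, 3228 arrays were curated, keeping only those whose protein sequence was available. Binding is given as a within-array Z-score averaged across arrays sharing a protein sequence and across linkers. Negative Z-scores can be read as non-binding.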
# [2] = target: GlcNAc(b1-3)[GlcNAc(b1-6)]GalNAc
# Method in brief: as §1
# Kdn(a2-3)Gal(b1-3)GlcNAc = target: Kdn(a2-3)Gal(b1-3)GlcNAc
# Method in brief: as §1
# Man(a1-2)Man(a1-3)Man = target: Man(a1-2)Man(a1-3)Man
# Method in brief: as §1
# [3] = target: Neu5Ac(a2-3)Gal(b1-3)GalNAc(b1-3)Gal(a1-4)Gal(b1-4)Glc
# Method in brief: as §1
# [4] = target: Neu5Ac(a2-3)Gal(b1-3)GlcNAc(b1-2)Man(a1-3)[Neu5Ac(a2-3)Gal(b1-3)GlcNAc(b1-2)Man(a1-6)]Man(b1-4)GlcNAc(b1-4)GlcNAc
# Method in brief: as §1
# [5] = target: Neu5Ac(a2-3)Gal(b1-3)[Fuc(a1-4)]GlcNAc
# Method in brief: as §1
# [6] = target: Neu5Ac(a2-3)Gal(b1-4)GlcNAc(b1-2)[Neu5Ac(a2-3)Gal(b1-4)GlcNAc(b1-4)]Man(a1-3)[GlcNAc(b1-4)][Neu5Ac(a2-3)Gal(b1-4)GlcNAc(b1-4)Man(a1-6)]Man(b1-4)GlcNAc(b1-4)GlcNAc
# Method in brief: as §1
# [7] = target: Neu5Ac(a2-3)Gal(b1-4)GlcNAc(b1-3)Gal
# Method in brief: as §1
# [8] = target: Neu5Ac(a2-3)Gal(b1-4)GlcNAc(b1-3)Gal(b1-4)GlcNAc(b1-2)Man(a1-3)[Neu5Ac(a2-3)Gal(b1-4)GlcNAc(b1-3)Gal(b1-4)GlcNAc(b1-2)Man(a1-6)]Man(b1-4)GlcNAc(b1-4)GlcNAc
# Method in brief: as §1
# [9] = target: Neu5Ac(a2-3)Gal(b1-4)GlcNAc(b1-3)Gal(b1-4)GlcNAc(b1-3)GalNAc
# Method in brief: as §1
# [10] = target: Neu5Ac(a2-3)Gal(b1-4)GlcNAc(b1-3)Gal(b1-4)[Fuc(a1-3)]GlcNAc
# Method in brief: as §1
# [11] = target: Neu5Ac(a2-3)Gal(b1-4)[Fuc(a1-3)]GlcNAc(b1-3)Gal
# Method in brief: as §1
# [12] = target: Neu5Ac(a2-3)Gal(b1-4)[Fuc(a1-3)]GlcNAc(b1-3)Gal(b1-4)GlcNAc
# Method in brief: as §1
# [13] = target: Neu5Ac(a2-3)Gal(b1-4)[Fuc(a1-3)]GlcNAc6S
# Method in brief: as §1
# [14] = target: Neu5Ac(a2-3)Gal6S(b1-4)GlcNAc
# Method in brief: as §1
# [15] = target: Neu5Ac(a2-3)Gal6S(b1-4)[Fuc(a1-3)]GlcNAc
# Method in brief: as §1
# [16] = target: Neu5Ac(a2-3)[GalNAc(b1-4)]Gal(b1-4)GlcNAc
# Method in brief: as §1
# [17] = target: Neu5Ac(a2-6)Gal(b1-4)GlcNAc
# Method in brief: as §1
# [18] = target: Neu5Ac(a2-6)Gal(b1-4)GlcNAc(b1-2)[Neu5Ac(a2-6)Gal(b1-4)GlcNAc(b1-4)]Man(a1-3)[GlcNAc(b1-4)][Neu5Ac(a2-6)Gal(b1-4)GlcNAc(b1-2)[Neu5Ac(a2-6)Gal(b1-4)GlcNAc(b1-6)]Man(a1-6)]Man(b1-4)GlcNAc(b1-4)GlcNAc
# Method in brief: as §1
# [19] = target: Neu5Ac(a2-6)Gal(b1-4)GlcNAc(b1-3)Gal(b1-3)GlcNAc
# Method in brief: as §1
# [20] = target: Neu5Ac(a2-6)Gal(b1-4)GlcNAc(b1-6)[Gal(b1-3)GlcNAc(b1-3)]Gal(b1-4)Glc
# Method in brief: as §1
# [21] = target: Neu5Ac(a2-6)Gal(b1-4)GlcNAc6S
# Method in brief: as §1
# Neu5Ac(a2-6)GalNAc = target: Neu5Ac(a2-6)GalNAc
# Method in brief: as §1
# [22] = target: Neu5Ac9Ac(a2-3)Gal(b1-4)GlcNAc
# Method in brief: as §1
# [23] = target: Neu5Gc(b2-6)Gal(b1-4)GlcNAc
# Method in brief: as §1
binder,measurement,setting,value
CML1 (Coprinopsis cinerea) (protein) MAIFHTGSELFIITRGPGKLTLLTWGGLNNLRSVIGAIPTENTGVTKWAVSFSHNYTRFSFIWEGQGEACYQIGNGLTRSPVGRSWSSSSTIHWGSSTVITEDVTSVVPGAVNRDKVTTAYALPDNL,glycan array binding signal (z-score),[1],-0.329
same,glycan array binding signal (z-score),[2],-0.329
same,glycan array binding signal (z-score),Kdn(a2-3)Gal(b1-3)GlcNAc,-0.319
same,glycan array binding signal (z-score),Man(a1-2)Man(a1-3)Man,-0.348
same,glycan array binding signal (z-score),[3],-0.333
same,glycan array binding signal (z-score),[4],-0.355
same,glycan array binding signal (z-score),[5],4.64
same,glycan array binding signal (z-score),[6],-0.332
same,glycan array binding signal (z-score),[7],-0.3
same,glycan array binding signal (z-score),[8],-0.331
same,glycan array binding signal (z-score),[9],-0.342
same,glycan array binding signal (z-score),[10],-0.341
same,glycan array binding signal (z-score),[11],4.46
same,glycan array binding signal (z-score),[12],2.41
same,glycan array binding signal (z-score),[13],4.04
same,glycan array binding signal (z-score),[14],6.01
same,glycan array binding signal (z-score),[15],3.49
same,glycan array binding signal (z-score),[16],-0.353
same,glycan array binding signal (z-score),[17],-0.352
same,glycan array binding signal (z-score),[18],-0.321
same,glycan array binding signal (z-score),[19],-0.35
same,glycan array binding signal (z-score),[20],-0.355
same,glycan array binding signal (z-score),[21],-0.334
same,glycan array binding signal (z-score),Neu5Ac(a2-6)GalNAc,-0.331
same,glycan array binding signal (z-score),[22],-0.348
same,glycan array binding signal (z-score),[23],-0.339
